According to PubChem BioAssay AID1159580 (chemical genetic matrix, 2015):
Several values for one entry are separate records, joined by “and”; a condition that tells them apart may be missing. Equal values may be shown once. About 2,000 (36%) of roughly 5,500 compounds were called active. Not shown: some 18% with an inconclusive outcome. No stated cut-off is given here; in the data, active means normalized growth mostly below about 0.91 (no sharp cut-off); inconclusive means no clear call, values can overlap the other calls; inactive means mostly above about 0.92. Some of the results follow.

Test: chemical genetic growth profiling, strain panel (AID 1159580);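 further: tested at 20 µM; growth read once vehicle control cultures reached saturation at 30 °C; 1 = growth at the plate median or of vehicle wells; lower values mean less growth of the strain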
Conditions: S. cerevisiae deletion strains, growth OD

Measured: normalized growth

N[C@@H](Cc1ccc(O)c(O)c1)C(=O)O
inactive: locus YAL013W, strain DEP1, hits give low values 0.999 | locus YAL021C, strain ccr4, hits give low values 1 | locus YAL026C, strain drs2, hits give low values 0.989 | locus YAL030W, strain snc1, hits give low values 1 | locus YBL061C, strain skt5, hits give low values 1.01 | locus YBR009C, strain hhf1, hits give low values 0.982 | locus YBR021W, strain FUR4, hits give low values 1.14 | locus YBR023C, strain chs3, hits give low values 1 | locus YBR171W, strain sec66, hits give low values 0.997 | locus YBR229C, strain ROT2, hits give low values 1.01 | locus YBR231C, strain swc5, hits give low values 1 | locus YBR279W, strain paf1, hits give low values 1 | locus YCL011C, strain gbp2, hits give low values 1 | locus YCL016C, strain dcc1, hits give low values 0.997 | locus YCL029C, strain bik1, hits give low values 0.998 | locus YCL061C, strain MRC1, hits give low values 0.998 | locus YCL069W, strain vba3, hits give low values 1 | locus YCR088W, strain abp1, hits give low values 0.999 | locus YDL005C, strain med2, hits give low values 0.994 | locus YDL035C, strain GPR1, hits give low values 0.976 | locus YDL040C, strain nat1, hits give low values 0.998 | locus YDL074C, strain BRE1, hits give low values 0.969 | locus YDL101C, strain DUN1, hits give low values 0.993 | locus YDL134C, strain PPH21, hits give low values 0.997 | locus YDL185W, strain tfp1, hits give low values 0.955 | locus YDL192W, strain arf1, hits give low values 0.991 | locus YDR001C, strain nth1, hits give low values 1 | locus YDR069C, strain doa4, hits give low values 1 | locus YDR101C, strain arx1, hits give low values 1 | locus YDR137W, strain rgp1, hits give low values 1.01 | locus YDR150W, strain NUM1, hits give low values 0.947 | locus YDR159W, strain sac3, hits give low values 0.995 | locus YDR162C, strain NBP2, hits give low values 0.968 | locus YDR195W, strain ref2 0.962 | locus YDR297W, strain sur2, hits give low values 1.01 | locus YDR318W, strain mcm21, hits give low values 0.987 | locus YDR334W, strain swr1, hits give low values 1 | locus YDR335W, strain msn5, hits give low values 0.997 | locus YDR388W, hits give low values 1.01 | locus YDR392W, strain spt3, hits give low values 0.885 | locus YDR502C, strain sam2, hits give low values 0.999 | locus YEL003W, strain gim4, hits give low values 0.999 | locus YEL037C, strain rad23, hits give low values 1 | locus YEL061C, strain CIN8 (second series), hits give low values 0.999 | locus YEL061C, strain CIN8, hits give low values 0.998 | locus YER015W, strain faa2, hits give low values 1.01 | locus YER016W, strain bim1, hits give low values 0.995 | locus YER110C, hits give low values 0.993 | locus YER111C, strain swi4, hits give low values 0.995 | locus YER155C, strain BEM2 (second series), hits give low values 0.988 | locus YER155C, strain BEM2, hits give low values 1.02 | locus YER167W, strain BCK2, hits give low values 0.989 | locus YFR010W, strain ubp6, hits give low values 0.999 | locus YGL078C, strain dbp3, hits give low values 0.986 | locus YGL086W, strain mad1, hits give low values 0.98 | locus YGL167C, strain pmr1, hits give low values 0.994 | locus YGL173C, strain kem1, hits give low values 1 | locus YGL227W, strain vid30, hits give low values 0.986 | locus YGL240W, strain doc1, hits give low values 0.986 | locus YGL248W, strain PDE1, hits give low values 0.989 | locus YGL253W, strain hxk2, hits give low values 1 | locus YGR078C, strain PAC10, hits give low values 0.932 | locus YGR135W, strain pre9, hits give low values 0.996 | locus YGR229C, strain SMI1, hits give low values 0.928 | locus YGR252W, strain gcn5, hits give low values 1.03 | locus YHR013C, strain ard1, hits give low values 0.943 | locus YHR027C, strain rpn1, hits give low values 1.01 | locus YHR030C, strain SLT2, hits give low values 0.997 and 0.962 | locus YHR079C, strain IRE1 (second series), hits give low values 0.995 | locus YHR079C, strain IRE1, hits give low values 0.951 | locus YHR094C, strain hxt1, hits give low values 0.988 | locus YHR129C, strain ARP1, hits give low values 0.991 | locus YHR142W, strain chs7, hits give low values 1.01 | locus YHR200W, strain rpn10, hits give low values 0.992 | locus YIL066C, strain RNR3, hits give low values 0.928 | locus YIL073C, strain SPO22, hits give low values 0.866 | locus YIL125W, strain kgd1, hits give low values 0.984 | locus YIR030C, strain dcg1, hits give low values 1 | locus YJL092W, strain hpr5, hits give low values 0.991 | locus YJL095W, strain BCK1 (second series), hits give low values 1 | locus YJL095W, strain BCK1, hits give low values 1.01 and 0.968 | locus YJL115W, strain asf1, hits give low values 1 | locus YJL129C, strain trk1, hits give low values 1 | locus YJL134W, strain LCB3, hits give low values 0.99 | locus YJL154C, strain vps35, hits give low values 1 | locus YJL164C, strain tpk1, hits give low values 1 | locus YJL166W, strain qcr8, hits give low values 0.997 | locus YJL168C, strain set2, hits give low values 1.01 | locus YJL187C, strain SWE1 (second series), hits give low values 0.984 | locus YJL187C, strain SWE1, hits give low values 1 | locus YJR043C, strain POL32, hits give low values 0.996 | locus YJR066W, strain TOR1, hits give low values 0.928
